# Data as given in PubChem BioAssay (Tox21).
# Values without a mark were called inactive. Calls of active or inactive are those of the source. Calls come from the whole dose curve; as a rule, active = well fitted curve in the direction sought with a large enough effect in the repeat runs; inconclusive = weak or mixed curves; inactive = flat fitted curve, though single readings scatter.
# Experiment: qHTS assay to test for compound auto fluorescence at 535 nm (green) in HepG2 cell free culture (AID 720686)
# Conditions: Cell-free medium, green autofluorescence 485/535 nm; series mostly up to 91.3 µM
# Description: U.S. Tox21 Program National Center for Advancing Translational Sciences [NCATS] NIH Chemical Genomics Center [NCGC] U.S. Environmental Protection Agency [EPA] National Institutes of Environmental Health Sciences [NIEHS] National Toxicology Program [NTP] U.S. Food and Drug Administration [FDA] Tox21 Assay Overview: Compound auto fluorescence often interferes with screening of the compound library against various biological targets and signaling pathways. Some of these compounds may have fluorophoric properties. Such properties may interfere with the assay outputs resulting in false positives and/or negatives. To decrease such complications and ensure the compound activities are relevant in terms of biological response, the Tox21 10K compound library was screened for auto fluorescence. From the fluorophores used as reporter signals in our screening assays, the auto fluorescence equivalencies of compounds against three fluorophores have been evaluated: Triamterene, Fluorescein and Rose Bengal sodium for blue, green and red fluorescence, respectively. The fluorescence intensities were measured using Excitation/Emission wavelengths at 405/460nm, 485/535nm and 540/590nm for blue, green and red labels, respectively. This assay includes the green fluorescence data.
# Tox21 Assay Protocol Summary: 5 uL of culture medium (MEM containing 10% FBS) per well was dispensed into black wall/clear bottom 1536-well plates using a Multidrop Combi Dispenser (ThermoFisher Scientific, Waltham, MA). After 23 nL compound or DMSO vehicle was transferred into assay plate by a pintool work station (Kalypsys, San Diego, CA), fluorescence intensities in the assay plates were measured by an Envision (PerkinElmer, Shelton, CT) plate reader using three labels for measuring blue, green and red fluorescence at […] 460, 535 and 590nm respectively.
# % is set by controls: 0 for no effect and ±100 for the full control effect.
Structure (SMILES),outcome,"fluorescence, % of fluorescein control"
CCc1c2c(nc3ccc(OC(=O)N4CCC(N5CCCCC5)CC4)cc13)-c1cc3c(c(=O)n1C2)COC(=O)[C@]3(O)CC,inactive,–
N#C[C@@H]1C[C@@H]2C[C@@H]2N1C(=O)[C@@H](N)C12CC3CC(CC(O)(C3)C1)C2,inactive,–
CC#N,inactive,–
CC1CC(=O)NN=C1c1ccc(NCC(C)(C)NCC(O)COc2cc(Cl)ccc2C#N)cc1 (stereo not given),inactive,–
NCC1CCCC(CN)C1 (stereo not given),inactive,–
CCCCCCCC/C=C\CCCCCCCC(=O)OC(CO)CO,inactive,–
CC(CCc1ccc2c(c1)OCO2)NN (stereo not given),inactive,–
CCCc1c(OCCCOc2ccc(OCC(=O)O)cc2)ccc(C(C)=O)c1O,inactive,–
O=C(CCCCCCCCC#CI)Oc1ccccc1,inactive,–
Cc1ccc(S)cc1,inactive,–
O=C(CCCN1CCN(c2ccc(F)cc2)CC1)NC1c2ccccc2CSc2ccccc21 (stereo not given),inactive,–
CC(=O)Oc1ccc2c(c1)CC[C@@H]1[C@@H]2CC[C@]2(C)[C@@H](O)CC[C@@H]12,inactive,–
Oc1ccc(Nc2ccccc2)cc1,inactive,–
CCCCC(CC)CNCC(CC)CCCC (stereo not given),inactive,–
C=CC(C)=CCC=C(C)C,inactive,–
CO[C@@]12[C@H](COC(N)=O)C3=C(C(=O)C(C)=C(N)C3=O)N1C[C@@H]1N[C@@H]12,inactive,–
CCC(C)(C)C1CCC(O)CC1 (stereo not given),inactive,–
Cc1ccc(S(=O)(=O)NC2CCCCC2)cc1,inactive,–
CC(C)C(=O)O,inactive,–
CC1(C)O[C@@H]2C[C@H]3[C@@H]4CCC5=CC(=O)C=C[C@]5(C)[C@H]4[C@@H](O)C[C@]3(C)[C@]2(C(=O)CO)O1,inactive,–

Structure (SMILES),outcome,"fluorescence, % of fluorescein control"
CC(C)(C)CC(C)(C)c1ccc(OCCO)cc1,inactive,–
CCC1(C)CC(=O)NC1=O (stereo not given),inactive,–
CC(C)(CCl)c1ccccc1,inactive,–
CCCCC1C(=O)N(c2ccccc2)N(c2ccc(O)cc2)C1=O (stereo not given),–,-0.17% [at 18.6 µM]
C/C=C/C=C/CCCCCCCO,inactive,–
O=C(N[C@@H](c1ccccc1)[C@@H]1CCCCN1)c1cccc(C(F)(F)F)c1Cl,inactive,–
O=C1NCCN1,inactive,–
O=C(O)c1cccnc1C(=O)O,inactive,–
CCOC(=O)c1ccccc1C,inactive,–
N#C/C(=C1/SC[C@@H](c2ccc(Cl)cc2Cl)S1)n1ccnc1,inactive,–
CC1(C)C2=CCCC(C)(C)[C@]23CC[C@H]1C3,inactive,–
O=S(=O)(c1ccccc1)c1ccc(Cl)cc1,inactive,–
CC1=C(C=O)C(C)(C)CCC1,inactive,–
CNC(=S)NC,inactive,–
CCNC(=O)N1CCN(CCCC(c2ccc(F)cc2)c2ccc(F)cc2)CC1,inactive,–
C/C=C(\C)C(=O)OCCC(C)CCC=C(C)C (stereo not given),inactive,–
O=C1OCCN1/N=C/c1ccc([N+](=O)[O-])o1,inactive,–
CC(C)c1nnc2ccc(-c3ocnc3-c3cc(F)ccc3F)cn12,inactive,–
NC(=O)Cn1c(=O)cc(CCN2CCN(c3nccc4sccc34)CC2)c2ccc(F)cc21,inactive,–
CO[C@H]1O[C@H](CO)[C@@H](O)[C@H](O)[C@H]1O,inactive,–
